# From ChEMBL document CHEMBL1961873, “Compounds: GSK PKIS; Assays: Nanosyn kinase panel” (2012)
# Values joined by “and” are separate entries in the source; they are usually repeats but may differ in a detail not shown here. Equal values may be shown once.
# Experiments:
# [1] = target: RAC-alpha serine/threonine-protein kinase (Homo sapiens) (UniProt P31749); settings: at 0.1 µM
# [2] = target: RAC-alpha serine/threonine-protein kinase (Homo sapiens) (UniProt P31749); settings: at 1 µM
# [3] = target: RAC-beta serine/threonine-protein kinase (Homo sapiens) (UniProt P31751); settings: at 0.1 µM
# [4] = target: RAC-beta serine/threonine-protein kinase (Homo sapiens) (UniProt P31751); settings: at 1 µM
# [5] = target: RAC-gamma serine/threonine-protein kinase (Homo sapiens) (UniProt Q9Y243); settings: at 0.1 µM
# [6] = target: RAC-gamma serine/threonine-protein kinase (Homo sapiens) (UniProt Q9Y243); settings: at 1 µM
# [7] = target: G protein-coupled receptor kinase 6 (Homo sapiens) (UniProt P43250); settings: at 0.1 µM
# [8] = target: G protein-coupled receptor kinase 6 (Homo sapiens) (UniProt P43250); settings: at 1 µM
# [9] = target: T1, Rhodopsin kinase GRK7 (Homo sapiens) (UniProt Q8WTQ7); settings: at 0.1 µM
# T1 sequence (whole entry): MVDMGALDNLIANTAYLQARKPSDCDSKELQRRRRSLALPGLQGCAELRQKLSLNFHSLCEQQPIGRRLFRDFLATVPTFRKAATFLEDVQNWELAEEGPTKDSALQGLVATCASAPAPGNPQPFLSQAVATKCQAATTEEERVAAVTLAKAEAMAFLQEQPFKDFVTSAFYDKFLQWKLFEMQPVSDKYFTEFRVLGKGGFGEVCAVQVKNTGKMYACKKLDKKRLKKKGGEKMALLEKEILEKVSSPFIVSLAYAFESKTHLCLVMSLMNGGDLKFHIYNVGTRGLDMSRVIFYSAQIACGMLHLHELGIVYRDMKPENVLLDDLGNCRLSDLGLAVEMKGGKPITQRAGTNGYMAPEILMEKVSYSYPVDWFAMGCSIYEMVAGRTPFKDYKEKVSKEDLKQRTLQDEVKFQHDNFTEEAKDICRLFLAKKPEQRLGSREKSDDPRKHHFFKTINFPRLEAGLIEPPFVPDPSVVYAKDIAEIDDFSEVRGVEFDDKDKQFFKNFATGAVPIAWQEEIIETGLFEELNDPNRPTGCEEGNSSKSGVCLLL
# [10] = target: T1, Rhodopsin kinase GRK7 (Homo sapiens); settings: at 1 µM
# RAC-beta serine/threonine-protein kinase (Homo sapiens), sequence (P31751 whole entry): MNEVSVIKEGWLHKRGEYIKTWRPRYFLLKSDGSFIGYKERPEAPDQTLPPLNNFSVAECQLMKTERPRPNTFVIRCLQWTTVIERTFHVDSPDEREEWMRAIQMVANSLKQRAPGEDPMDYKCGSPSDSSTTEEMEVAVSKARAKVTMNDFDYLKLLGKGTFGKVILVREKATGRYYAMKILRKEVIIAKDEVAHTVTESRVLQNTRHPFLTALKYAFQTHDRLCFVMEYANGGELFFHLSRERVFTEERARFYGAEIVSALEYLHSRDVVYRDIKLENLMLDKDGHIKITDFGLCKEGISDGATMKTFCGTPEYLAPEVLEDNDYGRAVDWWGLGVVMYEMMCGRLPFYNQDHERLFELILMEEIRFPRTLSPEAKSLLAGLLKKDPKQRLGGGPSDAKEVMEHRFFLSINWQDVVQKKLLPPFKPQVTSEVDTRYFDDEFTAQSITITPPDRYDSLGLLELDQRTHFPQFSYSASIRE
# RAC-gamma serine/threonine-protein kinase (Homo sapiens), sequence (Q9Y243 whole entry): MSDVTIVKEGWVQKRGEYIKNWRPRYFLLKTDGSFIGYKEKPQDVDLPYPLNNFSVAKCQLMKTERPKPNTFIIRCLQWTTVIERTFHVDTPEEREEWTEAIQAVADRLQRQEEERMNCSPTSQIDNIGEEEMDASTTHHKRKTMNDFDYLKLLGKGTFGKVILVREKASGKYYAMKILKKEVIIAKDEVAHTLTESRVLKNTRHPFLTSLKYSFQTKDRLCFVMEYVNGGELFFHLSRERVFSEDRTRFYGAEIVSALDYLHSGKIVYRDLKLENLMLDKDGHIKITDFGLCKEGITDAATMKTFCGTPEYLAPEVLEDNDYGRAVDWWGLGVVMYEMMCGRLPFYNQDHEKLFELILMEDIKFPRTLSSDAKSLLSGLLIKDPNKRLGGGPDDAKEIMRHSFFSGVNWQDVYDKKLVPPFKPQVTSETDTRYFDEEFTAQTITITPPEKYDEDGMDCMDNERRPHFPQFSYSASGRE
# RAC-alpha serine/threonine-protein kinase (Homo sapiens), sequence (P31749 whole entry): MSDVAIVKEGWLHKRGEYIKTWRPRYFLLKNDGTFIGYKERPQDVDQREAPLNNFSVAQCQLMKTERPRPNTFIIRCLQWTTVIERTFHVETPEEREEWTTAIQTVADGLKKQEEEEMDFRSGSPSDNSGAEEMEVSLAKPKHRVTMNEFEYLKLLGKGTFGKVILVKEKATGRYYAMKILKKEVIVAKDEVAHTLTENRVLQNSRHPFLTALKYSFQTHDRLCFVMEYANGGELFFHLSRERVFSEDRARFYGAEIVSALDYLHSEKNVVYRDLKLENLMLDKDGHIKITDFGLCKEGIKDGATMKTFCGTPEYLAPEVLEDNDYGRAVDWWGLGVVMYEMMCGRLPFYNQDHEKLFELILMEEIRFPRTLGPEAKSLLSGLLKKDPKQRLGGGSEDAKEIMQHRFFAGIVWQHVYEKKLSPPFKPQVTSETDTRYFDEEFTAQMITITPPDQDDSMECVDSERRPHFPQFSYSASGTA
# G protein-coupled receptor kinase 6 (Homo sapiens), sequence (P43250 whole entry, looked up): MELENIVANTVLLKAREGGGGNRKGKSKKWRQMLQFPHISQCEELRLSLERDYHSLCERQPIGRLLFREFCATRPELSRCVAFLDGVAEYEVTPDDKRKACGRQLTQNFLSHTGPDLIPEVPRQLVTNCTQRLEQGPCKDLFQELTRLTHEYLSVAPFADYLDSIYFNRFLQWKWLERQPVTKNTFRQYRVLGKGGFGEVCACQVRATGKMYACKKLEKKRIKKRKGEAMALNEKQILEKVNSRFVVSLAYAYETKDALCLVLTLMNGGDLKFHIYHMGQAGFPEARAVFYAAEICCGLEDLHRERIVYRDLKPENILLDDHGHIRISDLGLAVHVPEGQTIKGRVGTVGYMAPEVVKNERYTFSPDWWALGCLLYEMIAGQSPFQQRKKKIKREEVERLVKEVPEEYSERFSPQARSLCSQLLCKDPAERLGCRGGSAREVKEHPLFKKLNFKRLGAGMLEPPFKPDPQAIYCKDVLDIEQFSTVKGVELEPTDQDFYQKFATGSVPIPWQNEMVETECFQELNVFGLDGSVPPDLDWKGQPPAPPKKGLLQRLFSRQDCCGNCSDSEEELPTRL
compound,measurement,setting,value
CCS(=O)(=O)c1ccc(OC)c(Nc2ncc(-c3cccc(C(C)=O)c3)o2)c1,inhibition,[1],0.68%
same,inhibition,[2],0.26%
same,inhibition,[3],0.96%
same,inhibition,[4],2.41%
same,inhibition,[5],1.01%
same,inhibition,[6],1.05%
same,inhibition,[7],3.78%
same,inhibition,[8],10.8%
same,inhibition,[9],4.52%
same,inhibition,[10],4.18%
Cc1c2ccc(N(C)c3ccnc(Nc4cccc(S(N)(=O)=O)c4)n3)cc2nn1C,inhibition,[1],-2.15%
same,inhibition,[2],-4.81%
same,inhibition,[3],-2.16%
same,inhibition,[4],-3.49%
same,inhibition,[5],-0.07%
same,inhibition,[6],-4.61%
same,inhibition,[7],-0.96%
same,inhibition,[8],1.02%
same,inhibition,[9],3.31%
same,inhibition,[10],8.97%
COc1cccc(Nc2nccc(-c3cnn4ncccc34)n2)c1,inhibition,[1],1.34%
same,inhibition,[2],0.43%
same,inhibition,[3],1.17%
same,inhibition,[4],0.61%
same,inhibition,[5],1.46%
same,inhibition,[6],-0.03%
same,inhibition,[7],4.14%
same,inhibition,[8],0.06%
same,inhibition,[9],1.07%
same,inhibition,[10],-2.16%
CNC(=O)c1sc(-n2cnc3cc(OC)c(OC)cc32)cc1OCc1ccccc1C(F)(F)F,inhibition,[1],0.98%
same,inhibition,[2],0.75%
same,inhibition,[3],0.84%
same,inhibition,[4],2.06%
same,inhibition,[5],1.19%
same,inhibition,[6],2%
same,inhibition,[7],0.06%
same,inhibition,[8],-0.11%
same,inhibition,[9],4.78%
same,inhibition,[10],3.47%
Nc1ncnc2occ(-c3ccc(NC(=O)Nc4cc(C(F)(F)F)ccc4F)cc3)c12,inhibition,[1],0.73% and -2.6%
same,inhibition,[2],0.58% and -1.87%
same,inhibition,[3],1.35% and -1.97%
same,inhibition,[4],0.45% and -2.44%
same,inhibition,[5],1.41% and -1.65%
same,inhibition,[6],1.58% and 0.37%
same,inhibition,[7],0.64% and -1.58%
same,inhibition,[8],-4.06% and -1.29%
same,inhibition,[9],0.46% and 3.18%
same,inhibition,[10],-5.44% and -7.01%
CS(=O)(=O)CCNCc1ccc(-c2ccc3ncnc(Nc4ccc(OCc5ccccc5)cc4)c3c2)o1,inhibition,[1],0.6%
same,inhibition,[2],0.62%
same,inhibition,[3],0.5%
same,inhibition,[4],1.64%
same,inhibition,[5],0.25%
same,inhibition,[6],2%
same,inhibition,[7],3.01%
same,inhibition,[8],3.33%
same,inhibition,[9],4.51%
same,inhibition,[10],4.87%
Fc1ccc(Nc2nccc(-c3c(-c4ccc(C(F)(F)F)cc4)nn4ncccc34)n2)cc1F,inhibition,[1],1.15%
same,inhibition,[2],1.34%
same,inhibition,[3],0.91%
same,inhibition,[4],1.4%
same,inhibition,[5],1.72%
same,inhibition,[6],1.36%
same,inhibition,[7],0.33%
same,inhibition,[8],-0.08%
same,inhibition,[9],2.15%
same,inhibition,[10],-0.32%
CN(C)CCNC(=O)Nc1ccc(N(C)c2ccnc(Nc3ccc(CS(C)(=O)=O)cc3)n2)cc1,inhibition,[1],1.23%
same,inhibition,[2],0.77%
same,inhibition,[3],1.42%
same,inhibition,[4],0.96%
same,inhibition,[5],1.47%
same,inhibition,[6],1.13%
same,inhibition,[7],2.73%
same,inhibition,[8],-0.52%
same,inhibition,[9],3.11%
same,inhibition,[10],-0.51%
CNC(=O)c1ncccc1Nc1nc(Nc2cc3c(cc2OC)CCCN3C(=O)CN(C)C)nc2[nH]ccc12,inhibition,[1],1.11%
same,inhibition,[2],1.38%
same,inhibition,[3],2.81%
same,inhibition,[4],2.14%
same,inhibition,[5],2.74%
same,inhibition,[6],1.71%
same,inhibition,[7],14.5%
same,inhibition,[8],56.7%
same,inhibition,[9],16.9%
same,inhibition,[10],50.4%
CN1CCC(C(=O)Nc2n[nH]c3nc(-c4ccc(O)cc4)c(Br)cc23)CC1,inhibition,[1],-3.78% and 0.82%
same,inhibition,[2],-3.1% and -0.05%
same,inhibition,[3],-1.35% and 0.28%
same,inhibition,[4],-1.57% and 1.31%
same,inhibition,[5],-2.51% and 0.97%
same,inhibition,[6],-0.95% and 3.11%
same,inhibition,[7],8.47% and 0.32%
same,inhibition,[8],20.1% and 5.9%
same,inhibition,[9],5.9% and 4.12%
same,inhibition,[10],16.7% and -0.01%
Cn1c(-c2nonc2N)nc2cnccc21,inhibition,[1],0.27%
same,inhibition,[2],0.36%
same,inhibition,[3],2.48%
same,inhibition,[4],1.66%
same,inhibition,[5],1.14%
same,inhibition,[6],1.35%
same,inhibition,[7],3.53%
same,inhibition,[8],4%
same,inhibition,[9],4.22%
same,inhibition,[10],2.15%
CC1(C)CC(n2cnc(-c3ccc(F)cc3)c2-c2ccnc(N)n2)CC(C)(C)N1,inhibition,[1],-0.24%
same,inhibition,[2],0.14%
same,inhibition,[3],-0.58%
same,inhibition,[4],0.6%
same,inhibition,[5],0.06%
same,inhibition,[6],-0.35%
same,inhibition,[7],0.95%
same,inhibition,[8],2.33%
same,inhibition,[9],-0.49%
same,inhibition,[10],-1.38%
CCS(=O)(=O)c1ccc(OC)c(Nc2ncc(-c3cccc(F)c3)o2)c1,inhibition,[1],0.91%
same,inhibition,[2],0.05%
same,inhibition,[3],0.44%
same,inhibition,[4],3.48%
same,inhibition,[5],2.02%
same,inhibition,[6],8.05%
same,inhibition,[7],4.17%
same,inhibition,[8],2.93%
same,inhibition,[9],9.79%
same,inhibition,[10],3.77%
c1ccc(-c2n[nH]cc2-c2ccnc(-c3ccc(OCCn4ccnc4)cc3)c2)nc1,inhibition,[1],-1.55%
same,inhibition,[2],0.14%
same,inhibition,[3],-0.98%
same,inhibition,[4],0.73%
same,inhibition,[5],-0.34%
same,inhibition,[6],1.01%
same,inhibition,[7],1.73%
same,inhibition,[8],4.13%
same,inhibition,[9],-0.12%
same,inhibition,[10],4.02%
Nc1nonc1-c1nc2cnccc2n1C1CC1,inhibition,[1],1.26% and -2.25%
same,inhibition,[2],8.06% and 5.34%
same,inhibition,[3],2.53% and -2.31%
same,inhibition,[4],5.04% and 2.15%
same,inhibition,[5],1.66% and -2.03%
same,inhibition,[6],6.38% and 2.16%
same,inhibition,[7],0.65% and 3.64%
same,inhibition,[8],6.46% and 11.6%
same,inhibition,[9],-3.85% and 3.25%
same,inhibition,[10],-0.48% and 7.79%
COc1cc2c(cc1Nc1nc(Nc3cccc(F)c3C(N)=O)c3cc[nH]c3n1)N(C(=O)CN1CCN(C(C)C)CC1)CC2,inhibition,[1],0.64%
same,inhibition,[2],1.39%
same,inhibition,[3],1.31%
same,inhibition,[4],3.18%
same,inhibition,[5],1.35%
same,inhibition,[6],3.89%
same,inhibition,[7],7.5%
same,inhibition,[8],26.5%
same,inhibition,[9],6.57%
same,inhibition,[10],18.7%
